Measured values: PubChem BioAssay (NCATS)
Records with an inconclusive call do not appear. Where a call stands in place of a potency, no number is given. The source made the active and inactive calls. Calls come from the whole dose curve; as a rule, active = well fitted inhibition curve with a large enough effect; inconclusive = small, poorly fitted or top-dose-only effect; inactive = flat fitted curve, though single readings scatter.

Each compound was assayed on astro (assay: Drug repurposing screens with cells derived from glioblastoma tumor samples (AID 1345199; note: nearly all actives have a fitted effect of over 40% in size)). Settings: viability, ATP luminescence, 48 h; series mostly up to 45.9 µM.
Method: CD133+ cells were isolated from GBM patient biopsies and cultured as neurospheres. Neurospheres from four patients were used to screen the NCATS pharmaceutical collection (NPC) library of approved drugs and bioactive compounds. […] The neurospheres were incubated with drugs for 48 hours in 1536-well format, then assayed with an ATP content cell viability assay. […] These hits were cherry picked to confirm activity in the four original GBM lines screened plus three other slower growing GMB lines (unable to yield enough cells for a full primary screen). Variable activities of the confirmed primary hits in the different GBM patient lines were observed. The patient line 206 responded to the greatest number of compounds and line 923 responded to the least amount of active compounds.
Potency is the fitted concentration of half-maximal effect.

SMILES	Potency
Cc1ccnc(NS(=O)(=O)c2ccc(N)cc2)n1	inactive
CC(C)NC[C@@H](O)COc1cccc2ccccc12	inactive
COc1cc(OC)cc(OC)c1	inactive
CN1[C@@H]2CC[C@H]1CC(OC(=O)c1c[nH]c3ccccc13)C2 (stereo not given in full)	inactive
OC(CCN1CCCCC1)(c1ccccc1)c1ccccc1	inactive
N[C@H](CO)C(=O)O	inactive
CCn1cc(C(=O)O)c(=O)c2cnc(N3CCCC3)nc21	inactive
CC[C@H](C)C(=O)O[C@H]1CCC=C2C=C[C@H](C)[C@H](CC[C@@H]3C[C@@H](O)CC(=O)O3)[C@H]21	2000 nM (active)
CNCC[C@@H](Oc1ccccc1C)c1ccccc1	inactive
COc1cccc2c1C(=O)c1c(O)c3c(c(O)c1C2=O)C[C@@](O)(C(C)=O)C[C@@H]3O[C@H]1C[C@H](N)[C@H](O)[C@H](C)O1	1120 nM (active)
C[C@@H]1C[C@H]2[C@@H]3C[C@H](F)C4=CC(=O)C(Cl)=C[C@]4(C)[C@@]3(F)[C@@H](O)C[C@]2(C)[C@@]1(O)C(=O)CO	inactive
OC[C@@H](O)[C@@H](O[C@@H]1O[C@H](CO)[C@H](O)[C@H](O)[C@H]1O)[C@H](O)[C@@H](O)CO	inactive
CC(C)(CO)[C@@H](O)C(=O)NCCCO	inactive
O=C1OC2(c3ccc(O)cc3Oc3cc(O)ccc32)c2ccccc21	inactive
Cc1cc(O)c(C(C)C)cc1Cl	inactive
CC(=O)OCC(=O)[C@@]1(O)CC[C@H]2[C@@H]3CCC4=CC(=O)C=C[C@]4(C)[C@H]3[C@@H](O)C[C@@]21C	inactive
NC(=O)CC[C@@H]1NC(=O)[C@H](Cc2ccccc2)NC(=O)[C@H](Cc2ccc(O)cc2)NC(=O)CCSSC[C@@H](C(=O)N2CCC[C@H]2C(=O)N[C@@H](CCCN=C(N)N)C(=O)NCC(N)=O)NC(=O)[C@H](CC(N)=O)NC1=O	inactive
CC(O)C(=O)O (stereo not given)	inactive
NC[C@H]1O[C@H](O[C@H]2[C@H](O[C@@H]3O[C@H](CO)[C@@H](O)[C@H]3O)C(O)[C@H](N)C[C@@H]2N)[C@H](N)[C@@H](O)[C@@H]1O (stereo not given in full)	inactive
CC1(C)O[C@@H]2[C@@H](CO[C@@]3(COS(N)(=O)=O)OC(C)(C)O[C@@H]23)O1	inactive

SMILES	Potency
O=C(CCCN1CCC(O)(c2ccc(Br)cc2)CC1)c1ccc(F)cc1	inactive
CCCCC1=NC2(CCCC2)C(=O)N1Cc1ccc(-c2ccccc2-c2nn[nH]n2)cc1	inactive
Nc1cc(Cl)c(NC2=NCCN2)c(Cl)c1	inactive
C[C@H](O)C(=O)Nc1c(I)c(C(=O)NC(CO)CO)c(I)c(C(=O)NC(CO)CO)c1I	inactive
CC(=O)N(O)CCCCCNC(=O)CCC(=O)N(O)CCCCCNC(=O)CCC(=O)N(O)CCCCCN	inactive
COc1cc(C(=S)N2CCOCC2)cc(OC)c1OC	inactive
CN(C)CC/C=C1\c2ccccc2Sc2ccc(Cl)cc21	22400 nM (active)
C[C@]12CCC(=O)C=C1CC[C@H]1[C@@H]3CC[C@](O)(C(=O)CO)[C@@]3(C)C[C@H](O)[C@@]12F	inactive
CC(C)(C(=O)c1cccnc1)c1cccnc1	inactive
C/C=C/c1ccc(OC)cc1	inactive
COc1c2occc2c(OC)c2c(=O)cc(C)oc12	inactive
CC(C)COC(=O)OCN1C(=O)CN(CCN2CC(=O)N(COC(=O)OCC(C)C)C(=O)C2)CC1=O	inactive
Oc1ccc(Cl)c2cccnc12	inactive
CCCCS(=O)(=O)N[C@@H](Cc1ccc(OCCCCC2CCNCC2)cc1)C(=O)O	inactive
Cc1c(C(C)C)c(=O)n(-c2ccccc2)n1C	inactive
CCCCN1CCCC1C(=O)Nc1c(C)cc(C)cc1C (stereo not given)	inactive
C[C@]12CC[C@H]3[C@@H](CCC4=CC(=O)CC[C@@]43C)[C@@H]1CC[C@@H]2C(=O)CO	inactive
CN(C/C=C/c1ccccc1)Cc1cccc2ccccc12	inactive
C1CCc2nnnn2CC1	inactive
C[C@@H]1C[C@H]2[C@@H]3CCC4=CC(=O)C=C[C@]4(C)[C@@]3(F)[C@@H](O)C[C@]2(C)[C@H]1C(=O)CO	inactive
